High-throughput results as filed in PubChem.
Most compounds without a hit are left out; they make up all but 4.8% or so of the library.
hcDAF12 agonist – H. contortus DAF-12 nuclear receptor activators, primary screen, cell-based, luminescence, HEK293, lit1-tk-luc reporter | activation, % at 6.8 µM | AID 652067, 2013 | HEK293 hcDAF-12 lit1-tk-luc reporter; 0% DMSO, 100% Δ7-dafachronic acid | actives 1.4% (n = 370,000);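 active means activation above the mean of all tested compounds plus 3 SD, cut at about 5.5% in these data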;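 further: 100% = response to 3 µM Δ7-dafachronic acid high control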
SMARCA2 activ – SMARCA2 (BRM) function activators, primary screen, cell-based, luminescence, high throughput; MG213 cells, MMTV-luciferase reporter, dexamethasone, overnight; activation, % at 9.1 µM; actives 1% (n = 370,000); AID 652017, 2013; in the data active means activation above about 7.8%;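 further: 0% = vehicle wells and 100% = reference activator wells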
ssDAF12 agonist – S. stercoralis DAF-12 nuclear receptor activators, primary screen, cell-based, luminescence, HEK293, GRIP1 co-expression, lit1-tk-luc; Nuclear hormone receptor DAF-12 (Strongyloides stercoralis); HEK293 ssDAF-12/GRIP1 lit1-tk-luc reporter; % of 3 µM dafachronic acid response; activation, % at 6.8 µM; actives 1% (n = 370,000);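 active means activation above the mean over all tested compounds plus 3 SD, cut at about 0.9% in these data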;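 further: 0% = DMSO-only wells and 100% = 3 µM delta7-dafachronic acid wells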
DAX1 inh-1 – DAX1 (NR0B1) inhibitors on StAR promoter, primary screen, cell-based, luminescence, SF-1 (NR5A1), full-length DAX-1; AID 652010, 2013; actives 1.1% (n = 370,000); HEK293T StAR-luciferase reporter, SF-1/DAX-1 repression relief; inhibition, % at 6.8 µM;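 active means inhibition above the mean over all tested compounds plus 3 SD, cut at about 3.6% in these data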;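 further: 0% = DAX-1 cells with DMSO and 100% = cells lacking DAX-1 with DMSO; higher inhibition means more luminescence from relief of DAX-1 repression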
DAX1 inh-2 – DAX1 (NR0B1) inhibitors, primary screen, cell-based, HEK293, Gal4-DAX1, luciferase luminescence | Nuclear receptor subfamily 0 group B member 1 (Homo sapiens), P51843 | HEK293 Gal4-DAX1 luciferase reporter | inhibition, % at 6.75 µM | actives 0.99% (n = 340,000);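 active means inhibition above the mean over all tested compounds plus 3 SD, cut at about 4.2% in these data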;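 further: 0% = DAX1-transfected cells with DMSO and 100% = empty-vector control cells with DMSO; inhibition shows as a rise in luminescence from relieved DAX1 repression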
hgDAF12 agonist – H. glycines DAF-12 receptor agonists, primary screen, cell-based, luminescence, HEK293, GAL4 fusion, UAS-luciferase; Nuclear hormone receptor DAF-12 (Heterodera glycines), GAL4 fusion; HEK293 GAL4-hgDAF12 UAS-luciferase reporter, agonist luminescence; normalized to butyrate control; activation, % at 6.8 µM; actives 1.8% (n = 370,000); AID 687014, 2013;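 active means activation above a cutoff set at the mean of all screened compounds plus 3 SD, cut at about 10% in these data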;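 further: 0% = DMSO wells and 100% = sodium butyrate wells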
LXR ag – LXR agonists, Gal4 luciferase reporter, confirmation, counter-screen for hcDAF-12 agonist project, cell-based, luminescence, HEK293, H. contortus campaign; 3,400 tested, under 10 active; shares compounds with hcDAF12 agonist; activation, % at 6.8 µM; HEK293 Gal4-LXR tk-luc reporter, 24 h; normalized: DMSO 0%, positive control 100%;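 active means mean percent activation of the reporter above a cutoff set as the average over tested compounds plus their standard deviation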
Target sequence (P55055 whole entry, looked up, the tested form may be a part): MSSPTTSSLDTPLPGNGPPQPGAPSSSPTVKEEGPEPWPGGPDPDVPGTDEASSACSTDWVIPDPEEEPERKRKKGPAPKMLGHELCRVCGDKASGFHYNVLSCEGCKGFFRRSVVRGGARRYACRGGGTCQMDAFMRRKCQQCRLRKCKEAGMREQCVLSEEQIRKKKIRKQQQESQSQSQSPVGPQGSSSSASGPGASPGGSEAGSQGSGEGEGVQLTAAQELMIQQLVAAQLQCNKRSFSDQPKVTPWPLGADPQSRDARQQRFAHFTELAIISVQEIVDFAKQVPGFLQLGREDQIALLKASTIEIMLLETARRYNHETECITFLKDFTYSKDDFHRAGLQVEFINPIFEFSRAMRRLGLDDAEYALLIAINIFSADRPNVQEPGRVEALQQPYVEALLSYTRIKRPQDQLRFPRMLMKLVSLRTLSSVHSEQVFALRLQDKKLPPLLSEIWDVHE
hcDAF12 ag – H. contortus DAF-12 receptor agonists, confirmation, cell-based, luminescence, HEK293, lit1-tk-luc, triplicate; activation, % at 6.8 µM; shares compounds with hcDAF12 agonist; actives 61% (n = 3,400); HEK293 hcDAF-12 lit1-tk-luc reporter; % of Δ7-dafachronic acid response; AID 743032, 2013;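 active means mean activation across triplicate tests above the threshold derived from the earlier primary screen, cut at about 5.5% in these data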;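 further: 0% = DMSO only wells and 100% = 3 µM Δ7-dafachronic acid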
Active calls of the source: *; · = not tested or not shown.

SMILES	hcDAF12 agonist	SMARCA2 activ	ssDAF12 agonist	DAX1 inh-1	DAX1 inh-2	hgDAF12 agonist	LXR ag	hcDAF12 ag
CC(C)OCCCNC(=O)c1cc2c(=O)n(C)c3ccccc3c2n1C	-2.2	-2.3	-1.1	-1.0	-0.8	2.5	·	·
COc1ccc(-c2cn3ccccc3n2)cc1OC	12.6*	3.0	3.1*	1.6	2.3	10.8*	0.6	12.9*
O=C(COC(=O)CN1C(=O)C2CCCCC2C1=O)Nc1ccc(S(=O)(=O)N2CCOCC2)cc1 (configuration not stated)	8.9*	-1.0	1.5*	0.1	0.7	0.8	-0.2	3.3
CN(C)/C=C/C(=O)c1ccncc1	-0.7	-0.7	-0.7	-0.1	0.4	2.6	·	·
Cc1ccc(OC(=O)N(C)C[C@H]2OCc3cn(nn3)CCCC(=O)N([C@@H](C)CO)C[C@@H]2C)cc1	0.6	-4.3	-0.2	-0.6	·	6.4	·	·
CCOC(=O)C1=CC[C@H]2c3c(c4ccccc4n3C)C(=O)C1N2Cc1ccccc1	-0.4	1.5	-1.0	-0.3	0.1	-2.7	·	·
Cc1cc(Oc2cccnc2)ccc1NC(=O)Cc1c[nH]c2ccccc12	3.8	0.7	-0.5	-0.8	·	3.0	·	·
CCCNC(=O)CCn1nc(-c2ccc(C)cc2)c2ccccc2c1=O	-2.0	1.0	-1.2	-0.2	-0.4	-0.4	·	·
O=C(CSc1nnc(Nc2ccccc2F)s1)c1cc2ccccc2o1	7.8*	1.3	-0.1	-0.2	0.1	1.9	0.0	2.8
CC(C)C[C@@H]1NC(=O)[C@H]2C[C@@]3(C)c4ccccc4N[C@H]3N2C1=O	-3.0	-6.0	-1.5	-0.1	·	-1.1	·	·
COC(=O)[C@]1(CNC(=O)c2cc(F)ccc2F)CC(=O)N(C)[C@@H]1c1ccccc1	0.1	-2.9	-0.8	-0.4	·	-0.5	·	·
Cc1nc2ccccc2nc1SCC(=O)c1ccccc1	6.7*	-3.3	-0.8	-1.1	-1.3	-0.4	-0.4	0.8
O=C(O)c1cc(-c2c[nH]c3ccccc23)nc2cc3ccccc3cc12	8.7*	3.3	1.6*	2.0	·	6.3	0.1	9.0*
Cc1ccoc1C(=O)Nc1ccc2ccccc2c1	17.1*	-1.1	0.4	1.4	-1.8	12.2*	2.0	14.3*
CC(C)(C)S(=O)(=O)N1C[C@@H]2CC(=O)C(CCO)=C2[C@H]1CCO	-0.5	-3.3	-0.2	-1.6	·	1.0	·	·
CN(C)c1ccc(/C=N/Nc2nncc3ccccc23)cc1	8.0*	3.1	1.4*	3.6	2.1	14.4*	2.1	11.3*
CCOC(=O)COc1ncn(-c2ccccc2)n1	0.4	1.8	-0.8	-0.1	0.0	-0.8	·	·
CCOC(=O)[C@@]12CCCC=C1N(CCc1ccc(Cl)cc1)C(=O)[C@H]2CC(=O)N1CCCC1	-4.2	-5.6	-2.1	-4.2	·	-6.2	·	·
Cc1ccc2oc(/N=C(\N)NC(=O)C3CC3)nc2c1	6.6*	1.2	0.4	-0.3	-5.8	9.9	1.6	7.0*
Cc1cc(NCCCn2ccnc2)n2ncc(-c3ccc(Cl)cc3)c2n1	15.0*	-0.8	1.7*	3.8*	3.5	18.6*	1.9	18.8*
Clc1c(CSc2nc3ccccc3o2)nc2ccccn12	7.0*	-0.7	0.8	4.2*	0.5	10.5*	1.2	7.0*
CCn1c(Cc2cccs2)nnc1SCC(=O)Nc1ccc2c(c1)OCCO2	-1.7	-0.5	-0.6	-1.3	·	-3.0	·	·
COc1ccc(C(=O)CCC(=O)NCCc2c[nH]c3ccccc23)cc1OC	0.8	-2.5	-1.0	-0.3	-0.8	1.7	·	·
O=C(N[C@H](C(=O)N1CCC[C@H]1C(=O)NCc1ccccc1)c1ccccc1)c1ccc(Cl)c(Cl)c1	-0.2	-0.1	-1.4	-0.4	·	2.9	·	·
Clc1ccc(/C=N/NC2=Nc3cccc4cccc2c34)cc1	6.7*	3.9	0.5	1.4	3.7	7.1	1.1	10.1*
SMILES	hcDAF12 agonist	SMARCA2 activ	ssDAF12 agonist	DAX1 inh-1	DAX1 inh-2	hgDAF12 agonist	LXR ag	hcDAF12 ag
CCOC(=O)[C@]12CCCC=C1N(CCCOC)C(=O)[C@@H]2CC(=O)NCC12CC3CC(CC(C3)C1)C2	-2.7	-0.7	-1.6	-0.2	·	-2.7	·	·
Cc1cc(-c2ccccc2)nc2oc(C(=O)NN)c(N)c12	6.6*	-5.0	1.2*	-0.7	-0.5	-1.0	-0.2	4.0
Cc1ccc(N)c([N+](=O)[O-])c1	1.1	-4.9	-0.7	1.5	1.6	0.6	·	·
O=C(/C=C/Nc1ccccc1C(=O)O)c1cccs1	8.4*	3.7	-0.6	1.1	-0.2	2.6	0.0	3.2
COc1ccccc1CCn1cnc(-c2cccc(F)c2)c1C(C)C	-3.6	-6.7	-2.1	-2.3	·	-2.2	·	·
Cc1ccc(C)c(CN2CCC(CNC(=O)Nc3ccc(Br)cc3F)CC2)c1	-1.3	1.6	-1.1	-0.1	-0.1	2.6	·	·
CCc1nc2oc3ccccc3c(=O)c2c(=O)n1-c1ccccc1	8.8*	0.4	1.2*	2.2	3.2	12.7*	0.6	8.7*
O=C(N/N=C/c1ccccn1)c1ccco1	0.0	2.3	-0.3	1.3	1.9	10.3	·	·
CCOC(=O)N1CCC(n2c(SCC(=O)NCc3ccccc3)nc3ccccc3c2=O)CC1	-1.1	-3.0	-1.9	-0.6	-1.9	-1.1	·	·
C/C(=N\NC(=O)c1c(Br)c(C)nn1C)c1cccc(NC(=O)c2ccccc2F)c1	-1.1	1.2	-1.6	0.4	-0.9	-1.3	·	·
COc1ccccc1C(=O)N/C(N)=N/c1nc2ccccc2o1	7.0*	5.8	1.1*	0.8	0.4	3.9	0.5	8.6*
CC(=O)Oc1ccc(C(=O)Nc2ccc3c(c2)OCCO3)cc1	9.1*	3.7	0.9	2.5	2.2	11.2*	1.6	8.5*
Cc1sc2c(c1C)CN(C(C)(C)C)CN2C(=O)c1ccccc1	6.8*	3.5	0.8	1.5	0.6	8.9	0.1	6.4*
